# Out of some 2,100 compounds screened, about 940 (45%) were called active. Another 48% or so got no clear call; they are omitted. Calls follow the shape of the dose curve; as a rule, active = well fitted inhibition curve with a large enough effect; inconclusive = small, poorly fitted or top-dose-only effect; inactive = no such curve, though single readings can be large or run the other way. The set was probably picked from earlier hits. The list shows a part of the results.
# Assay: Confirmatory qHTS for Inhibitors of ATXN expression; also: nearly all actives have a fitted effect of over 65% in size
# Conditions: ATXN2-luciferase reporter cells, luminescence, 24 h; series mostly up to 11.5 µM
# In short: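 A titration, incubated 24 h with reporter cells expressing ATXN2-luciferase. Luminescence (SteadyGlo) gives ATXN2 expression, multiplexed GF-AFC fluorescence gives viability; normalised to DMSO and medium-only wells.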
# Potency is read from the fitted curve at half-maximal effect.
row,SMILES,Potency
1,Cc1ccc(S(=O)(=O)c2c(N)n(CC3CCOC3)c3nc4ccccc4nc23)cc1 (configuration not stated),inactive
2,O=c1nc(N/N=C/c2ccccn2)cn[nH]1,28.2 µM (active)
3,Cc1ccc2[nH]c(=O)c(CN(CCCN(C)C)C(=O)Nc3cccc(Cl)c3)cc2c1,22.4 µM (active)
4,Cc1nc2ccccc2c(=O)n1/N=C/c1c(O)ccc2oc3c(c12)CCCC3,15.8 µM (active)
5,CC(=NNC(=O)c1ccncc1)c1ccc2ccccc2c1O,1.12 µM (active)
6,CCCCCn1c(=O)c2ccccc2n2c(CCl)nnc12,15.8 µM (active)
7,Cc1onc(-c2c(Cl)cccc2Cl)c1C(=O)N/N=C(\N)COc1ccc(Cl)cc1,2.51 µM (active)
8,CCN(CC)c1nc(-c2ccccn2)nc(-c2ccccc2)c1C#N,7.08 µM (active)
9,Cc1cccc(/C=C/C(=O)c2ccc([N+](=O)[O-])o2)c1,3.16 µM (active)
10,CCCCCn1c(CN2CCN(c3cccc(Cl)c3)CC2)nc2c1c(=O)[nH]c(=O)n2C,25.1 µM (active)
11,O=C(Nc1ccc(N2CCOCC2)c(Cl)c1)c1c(F)c(F)c(F)c(F)c1F,1.26 µM (active)
12,CCOC(=O)c1c(NC(=O)C(Sc2ccccc2)c2ccccc2)sc(C(=O)N(C)C)c1C (configuration not stated),25.1 µM (active)
13,Cc1cc(SCC(=O)NN)c2cc(Br)ccc2n1,inactive
14,COc1cc(C(=O)OC(C)C(=O)N2CCc3ccccc3C2)ccc1OCC(=O)N1CCOCC1 (configuration not stated),inactive
15,Cc1nnc(SCC(N)=O)n1CC1CCCO1 (configuration not stated),inactive
16,O=C(CN1C(=O)c2ccccc2S1(=O)=O)c1ccc(Cl)cc1Cl,0.891 µM (active)
17,CCCC(NCC(O)COc1ccc(-c2ccccc2)cc1)c1ccccc1 (configuration not stated),25.1 µM (active)
18,CCn1c(COc2ccccc2C)nnc1SCC(=O)N1CCN(c2ccccc2)CC1,14.1 µM (active)
19,O=C(NN=C(c1ccccc1)c1ccccn1)c1ccccc1,2.24 µM (active)
20,CCCCC(=O)NC(c1ccc(N(C)C)cc1)c1ccc2cccnc2c1O (configuration not stated),1.26 µM (active)
21,Cc1cc(C(=O)N/N=C/c2cc(Br)cc([N+](=O)[O-])c2O)c2ccccc2n1,3.16 µM (active)
22,COc1ccccc1N1C(=O)N(C(C)=O)C2C1Nc1ccccc1N2C (configuration not stated),inactive
23,O=C(Nc1nc(-c2ccccn2)cs1)c1ccccc1-n1cnnn1,2 µM (active)
24,CN(CC(=O)NCc1ccc(F)cc1)CC(=O)Nc1ccc(Cl)c(C(F)(F)F)c1,25.1 µM (active)
25,CC[C@@]1(O)C(=O)OCc2c1cc1n(c2=O)Cc2cc3c(CN(C)C)c(O)ccc3nc2-1,inactive
26,Cc1nc(N/N=C/c2ccc(O)cc2O)cc(N2CCOCC2)n1,11.2 µM (active)
27,CC(OC(=O)c1cc(Br)ccc1O)C(=O)Nc1ccc(S(=O)(=O)N2CCCC2)cc1 (configuration not stated),28.2 µM (active)

# Source: PubChem BioAssay AID1745848 (National Center for Advancing Translational Sciences (NCATS), 2022)
